Eight compounds from PubChem BioAssay (Tox21) can be followed below.

Values without a mark were called inactive. Records with an inconclusive call do not appear. The source made the active and inactive calls. Unless noted, the call rests on the fitted dose curve.

Assay [1] in a line: Nuclear factor erythroid 2-related factor 2/antioxidant responsive element (Nrf2/ARE) small molecule agonists: qHTS cell viability counter screen in human keratinocytes (AID 1919968; active means well fitted curve in the direction sought with a large enough effect in the repeat runs; an effect the other way counts as inactive or inconclusive; further: nearly all actives have a fitted effect of over 55% in size; further: potency means the concentration at half of the fitted maximal effect). A digest of the protocol:
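CellTiter-Fluor fluorescence, read 1 h after reagent, gave viability in the same wells as the ARE-luciferase assay. KeratinoSens cells (1,500/well) had 23 h compound exposure at 37 C/5% CO2 following 5 h plating.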
A general note: Quantitative high-throughput screening tests each substance at several concentrations.

Assay [2] can be described thus: Nuclear factor erythroid 2-related factor 2/antioxidant responsive element (Nrf2/ARE) small molecule agonists: luciferase reporter gene qHTS assay in human keratinocytes (AID 1919969). Further: nearly all actives have a fitted effect of over 35% in size.
Assay [3] has as its target Gonadotropin-releasing hormone receptor (Homo sapiens) (UniProt P30968). Kind of assay: Human gonadotropin-releasing hormone receptor (GnRHR) small molecule agonists, calcium flux assay in GnRHR-HEK293 cells (AID 1920063). Further: nearly all actives have a fitted effect of over 35% in size. A digest of the protocol:
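Agonist mode: compounds at 15 concentrations, in triplicate, went onto calcium dye-loaded GnRHR-HEK293 cells. Intracellular calcium was then followed as 480/540 nm fluorescence at 1 s intervals over 3 min.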
In general terms: Calcium flux is commonly read through the fluorescence of an indicator in the cells.

Assay [4] has as its target KiSS-1 receptor (Homo sapiens) (UniProt Q969F8). Kind of assay: Human kisspeptin (KISS1R) small molecule agonists, calcium flux assay in KISS1R-HEK293 cells (AID 1920064; active means well fitted curve in the direction sought with a large enough effect in the repeat runs; an effect the other way counts as inactive or inconclusive). Put shortly: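 Agonist mode: intracellular calcium rise tracked at 1 s intervals over 3 min (480/540 nm) immediately after compound addition to dye-loaded KISS1R-HEK293 stable cells. Each compound tested at 15 concentrations in triplicate.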

The nature of assay [5]: G protein-coupled receptor (GPCR) small molecule agonists, calcium flux assay: HEK293 wild type cell line counter screen (AID 1920065). Put shortly:
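Calcium flux counter screen: compound added in agonist mode at 15 concentrations in triplicate to dye-loaded parental HEK293 cells. Fluorescence (480/540) read kinetically for 3 min; ATP served as positive control.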

Assay [6] can be described thus: p53 small molecule agonists, cell-based qHTS assay with human liver microsomes (AID 1963577).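 Further: p53 response element beta-lactamase reporter cells with liver microsomes plus NADPH.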 Put shortly:
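Metabolically competent format: test substances, human liver microsomes and NADPH (both 0.5 mg/mL final) incubated with p53RE-bla cells 16 h at 37 C. Beta-lactamase reporter signal then quantified by fluorescence.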

Assay [7] is described as follows: p53 small molecule agonists, cell-based qHTS assay with rat liver microsomes (AID 1963578). Put shortly:
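Each plate received p53RE-bla cells, then compound, then rat liver microsomes and NADPH (both 0.5 mg/mL final). Plates were held 16 h at 37 C, and beta-lactamase activity was detected with LiveBLAzer over 2 h.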

Assay [8] in a line: p53 small molecule agonists, cell-based qHTS assay with human liver microsomes: qHTS cell viability counter screen (AID 1963579). Further: nearly all actives have a fitted effect of over 45% in size. Put shortly: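 Tox21 library compounds, delivered from DMSO stocks, were tested on p53RE-bla cells together with 0.5 mg/mL human liver microsomes and 0.5 mg/mL NADPH (final) over 16 h at 37 C; CellTiter-Glo luminescence served as the cytotoxicity measure.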

Assay [9] is described as follows: p53 small molecule agonists, cell-based qHTS assay with rat liver microsomes: qHTS cell viability counter screen (AID 1963580). Further: nearly all actives have a fitted effect of over 45% in size. A digest of the protocol:
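Counter screen for cytotoxicity under metabolic activation: rat liver microsomes and NADPH, 0.5 mg/mL final each, added with compounds to p53RE-bla HCT-116 cells; 16 h at 37 C, then ATP luminescence read.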

The nature of assay [10]: p53 small molecule agonists, cell-based qHTS assay: qHTS cell viability counter screen (AID 1963581). Further: nearly all actives have a fitted effect of over 45% in size. Put shortly: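 Counter screen read by CellTiter-Glo luminescence (ATP content, 30 min at room temperature), run in the same wells as the beta-lactamase reporter read. HCT-116 p53RE-bla cells saw compounds for 16 h at 37 C.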
A short description of assay [11]: p53 small molecule agonists, cell-based qHTS assay (AID 1963582; active means well fitted activation curve with a large enough effect in the signal ratio in the repeat runs, not every such curve was filed as active; the % refers to the signal ratio). Put shortly:
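Read-out is beta-lactamase FRET fluorescence after 2 h at room temperature with LiveBLAzer B/G substrate. p53 response element-bla cells were treated 16 h at 37 C with compounds in DMSO, added 5 h after seeding.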

Assay [12] concerns the target Muscarinic acetylcholine receptor M1 (Homo sapiens) (UniProt P11229). The assay is described as follows: Cholinergic receptor muscarinic 1 (CHRM1) small molecule antagonists, cell-based qHTS assay (AID 1963588). Further: nearly all actives have a fitted effect of over 40% in size. Further: potency means the concentration at half of the fitted maximal effect. A digest of the protocol: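 Compounds were tested at 15 concentrations in three independent runs. Dye-loaded CHRM1-CHO cells were exposed 5 min at room temperature before stimulation by acetylcholine added at 50nM. Intracellular calcium was read kinetically on FDSS for 3 min.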

Assay [13] shares this target. The assay is described as follows: Cholinergic receptor muscarinic 1 (CHRM1) small molecule agonists, cell-based qHTS assay (AID 1963589). Further: nearly all actives have a fitted effect of over 35% in size. A digest of the protocol: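 Agonist-mode calcium-flux screen: compounds at 15 concentrations, three independent runs, were pin-transferred onto dye-loaded human CHRM1-CHO cells. Fluorescence was then recorded kinetically every second over minutes.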

Assay [14] in a line: cAMP Responsive Elements (CRE) small molecule antagonists, cell-based qHTS assay (AID 1963591; active means well fitted inhibition curve with a large enough effect in the signal ratio in the repeat runs, not every such curve was filed as active; the % refers to the signal ratio). A digest of the protocol:
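Antagonist mode: compounds are added alongside the adenylyl cyclase activator NKH477 (0.25 uM final) to CRE-bla HEK293T cells for 3 h. LiveBLAzer FRET substrate, 2 h at room temperature, reports bla expression.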

Assay [15] deals with Beta-2 adrenergic receptor (Homo sapiens) (UniProt P07550). Kind of assay: Adrenergic beta2 receptor (ADRB2) small molecule antagonists, cell-based qHTS assay (AID 1963592). Further: series mostly up to about 92 µM; nearly all actives have a fitted effect of over 50% in size. Put shortly: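 Assay format: CHO-ADRB2 cells, 18-20hr seeding at 37C/5% CO2, then compound plus 1nM isoproterenol agonist mix for 0.5hr RT. Homogeneous time-resolved fluorescence cAMP detection after 1hr, expressed as 665/615 nm ratio.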

The target is the same in assay [16]. The assay is described as follows: Adrenergic beta2 receptor (ADRB2) small molecule agonists, cell-based qHTS assay (AID 1963593).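 Further: CHO cells stably overexpressing human ADRB2.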 A digest of the protocol: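 CHO cells stably over-expressing ADRB2 were plated overnight at 37C, then dosed with compounds plus a stimulation mix containing 100uM IBMX and 25uM Ro-20-1724 for 0.5hr at room temperature. cAMP was measured by HTRF competition, 1hr.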

Assay [17] deals with D(2) dopamine receptor (Homo sapiens) (UniProt P14416). The assay is described as follows: Dopamine D2 receptor (DRD2) small molecule agonists, cell-based qHTS assay (AID 1963594). Further: nearly all actives have a fitted effect of over 35% in size. A digest of the protocol: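 HEK293 cells stably expressing DRD2 were cultured 24 h at 37 C, then given Ro20-1724 (0.1 mM final) and compounds for 10 min at room temperature. NKH477 (200nM) was then added for 30 min. cAMP was read by HTRF.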

Assay [18] shares this target. The assay is described as follows: Dopamine D2 receptor (DRD2) small molecule antagonists, cell-based qHTS assay (AID 1963595; active means well fitted inhibition curve with a large enough effect in the signal ratio in the repeat runs, with a control signal flat; the % refers to the signal ratio). A digest of the protocol: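 HEK293 cells stably expressing DRD2 were preincubated with 0.1 mM Ro20-1724, then with compound for 10 min at room temperature. Cells were stimulated with 200 nM NKH477 plus 12 nM quinpirole for 30 min, and cAMP was read by HTRF.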

In assay [19] the target is 5-hydroxytryptamine receptor 2A (Homo sapiens) (UniProt P28223). Kind of assay: 5-hydroxytryptamine receptor 2A (HTR2A) small molecule agonists, cell-based qHTS assay (AID 1963587). Further: nearly all actives have a fitted effect of over 30% in size. Put shortly: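 HTR2A-CHO cells, plated 18 h at 37 C/5% CO2, dye-loaded 1 h at 37 C; compounds in DMSO added by pin tool (agonist mode). Intracellular calcium flux read as kinetic fluorescence on FDSS over 2 min at 1 s intervals.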

The nature of assay [20]: cAMP Responsive Elements (CRE) small molecule agonists, cell-based qHTS assay (AID 1963590). Put shortly: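 Agonist mode: compound added to CRE-bla HEK 293T cells (2,000/well, 18 h after plating) for 3 h at 37 C/5% CO2. Reporter activity detected via FRET beta-lactamase substrate, 2 h room-temperature loading.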

D(2) dopamine receptor (Homo sapiens), sequence (P14416 whole entry, looked up): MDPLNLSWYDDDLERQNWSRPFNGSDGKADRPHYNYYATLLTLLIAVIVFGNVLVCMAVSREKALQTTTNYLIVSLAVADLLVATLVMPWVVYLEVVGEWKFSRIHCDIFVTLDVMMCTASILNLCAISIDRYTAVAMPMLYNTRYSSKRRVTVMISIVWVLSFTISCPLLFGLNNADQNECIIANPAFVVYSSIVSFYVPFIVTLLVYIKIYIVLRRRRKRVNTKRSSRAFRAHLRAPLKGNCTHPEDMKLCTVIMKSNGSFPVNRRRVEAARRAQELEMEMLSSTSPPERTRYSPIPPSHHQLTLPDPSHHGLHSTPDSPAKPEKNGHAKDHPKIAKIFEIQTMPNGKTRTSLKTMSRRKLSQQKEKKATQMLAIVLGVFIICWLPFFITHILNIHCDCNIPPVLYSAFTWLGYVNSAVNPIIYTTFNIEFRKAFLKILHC
KiSS-1 receptor (Homo sapiens), sequence (Q969F8 whole entry, looked up): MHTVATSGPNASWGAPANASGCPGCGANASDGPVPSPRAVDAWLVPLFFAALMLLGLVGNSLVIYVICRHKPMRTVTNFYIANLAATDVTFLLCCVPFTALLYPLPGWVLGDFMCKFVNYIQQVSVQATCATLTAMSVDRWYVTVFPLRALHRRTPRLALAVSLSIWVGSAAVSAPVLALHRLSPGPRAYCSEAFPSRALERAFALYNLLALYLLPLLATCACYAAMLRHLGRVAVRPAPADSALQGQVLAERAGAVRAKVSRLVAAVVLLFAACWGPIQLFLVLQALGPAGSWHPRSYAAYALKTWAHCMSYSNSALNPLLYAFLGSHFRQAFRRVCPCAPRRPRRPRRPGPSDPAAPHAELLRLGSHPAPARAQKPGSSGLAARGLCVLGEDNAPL
Muscarinic acetylcholine receptor M1 (Homo sapiens), sequence (P11229 whole entry, looked up): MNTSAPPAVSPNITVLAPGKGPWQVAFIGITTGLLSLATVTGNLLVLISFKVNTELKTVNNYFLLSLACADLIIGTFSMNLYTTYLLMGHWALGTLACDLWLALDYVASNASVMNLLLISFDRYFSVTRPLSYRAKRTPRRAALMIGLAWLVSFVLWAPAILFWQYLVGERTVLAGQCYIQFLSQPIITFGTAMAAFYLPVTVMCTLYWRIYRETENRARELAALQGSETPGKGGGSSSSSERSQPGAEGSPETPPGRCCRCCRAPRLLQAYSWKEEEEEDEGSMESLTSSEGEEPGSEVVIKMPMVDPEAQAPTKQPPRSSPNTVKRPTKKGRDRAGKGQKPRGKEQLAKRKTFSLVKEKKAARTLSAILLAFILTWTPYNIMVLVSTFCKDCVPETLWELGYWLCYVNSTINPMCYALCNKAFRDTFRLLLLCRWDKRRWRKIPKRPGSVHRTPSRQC
Gonadotropin-releasing hormone receptor (Homo sapiens), sequence (P30968 whole entry, looked up): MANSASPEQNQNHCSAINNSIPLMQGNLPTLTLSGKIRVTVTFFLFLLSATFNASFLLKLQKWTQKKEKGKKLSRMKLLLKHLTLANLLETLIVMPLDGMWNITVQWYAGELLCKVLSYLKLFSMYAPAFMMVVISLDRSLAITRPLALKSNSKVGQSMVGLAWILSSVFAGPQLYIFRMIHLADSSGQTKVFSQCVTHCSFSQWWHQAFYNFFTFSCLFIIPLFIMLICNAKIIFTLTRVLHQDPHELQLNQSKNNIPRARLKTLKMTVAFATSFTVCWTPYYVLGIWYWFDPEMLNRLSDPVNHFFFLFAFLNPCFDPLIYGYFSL
Beta-2 adrenergic receptor (Homo sapiens), sequence (P07550 whole entry, looked up): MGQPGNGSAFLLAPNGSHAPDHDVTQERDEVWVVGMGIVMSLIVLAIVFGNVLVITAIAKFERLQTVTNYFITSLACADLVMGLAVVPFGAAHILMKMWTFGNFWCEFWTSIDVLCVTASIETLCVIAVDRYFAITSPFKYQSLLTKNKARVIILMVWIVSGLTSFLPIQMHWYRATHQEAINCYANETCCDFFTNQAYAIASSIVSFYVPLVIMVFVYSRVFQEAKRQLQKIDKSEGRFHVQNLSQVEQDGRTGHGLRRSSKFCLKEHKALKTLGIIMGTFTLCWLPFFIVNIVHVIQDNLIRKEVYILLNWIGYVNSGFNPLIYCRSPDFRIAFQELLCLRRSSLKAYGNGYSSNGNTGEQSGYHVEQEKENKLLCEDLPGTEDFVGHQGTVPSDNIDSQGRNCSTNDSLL
5-hydroxytryptamine receptor 2A (Homo sapiens), sequence (P28223 whole entry, looked up): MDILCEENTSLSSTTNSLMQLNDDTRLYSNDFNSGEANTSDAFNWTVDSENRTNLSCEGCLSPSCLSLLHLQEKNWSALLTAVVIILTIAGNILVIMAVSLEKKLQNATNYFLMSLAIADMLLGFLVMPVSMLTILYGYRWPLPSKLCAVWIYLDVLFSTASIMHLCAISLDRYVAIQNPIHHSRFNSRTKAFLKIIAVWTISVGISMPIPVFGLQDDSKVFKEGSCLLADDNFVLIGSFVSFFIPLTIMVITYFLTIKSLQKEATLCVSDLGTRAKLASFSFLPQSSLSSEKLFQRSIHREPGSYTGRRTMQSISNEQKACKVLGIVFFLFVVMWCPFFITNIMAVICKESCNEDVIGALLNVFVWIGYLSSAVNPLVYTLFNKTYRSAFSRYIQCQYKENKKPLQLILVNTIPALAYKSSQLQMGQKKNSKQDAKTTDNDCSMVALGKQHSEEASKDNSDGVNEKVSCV

On to `CCCCCCC/C=C/C=O`, for which the Potency result in assay [1], in assay [2], in assay [3], in [6], in assay [7] and in assay [8] was “inactive” throughout. The Potency result in [9], in assay [10], in assay [11], in [12], in [13] and in [14] was “inactive” each time. For the same compound, the Potency result in assay [15], in assay [16], in assay [17] and in [18] was “inactive” throughout. The outcome in assay [4] and in assay [5] was inactive.
`C[C@@H]1CN(CCCn2c3ccccc3c3ccccc32)C[C@H](C)N1`: the Potency in assay [1] is 26.6 µM (active). For the same compound, the Potency entry in assay [2], in assay [3], in assay [6], in [7], in [8] and in [9] was “inactive” throughout. The Potency entry in assay [10], in assay [11], in assay [12], in [13], in assay [16] and in assay [18] was “inactive” throughout. Further, the outcome in assay [4] and in assay [5] was inactive.
Consider `Nc1ccc(C(=O)N2CC3CC(CN(Cc4ccccc4)C3)C2)cc1`, for which the Potency result in assay [1], in [2], in assay [3], in assay [6], in assay [7] and in assay [8] was “inactive” throughout. Besides, the Potency entry in [9], in assay [10], in assay [11], in [13], in assay [15] and in assay [17] was “inactive” in each case. Besides, the Potency entry in assay [18] was “inactive”. The result in [4] and in [5] was inactive. For the same compound, in assay [12], the Potency is 1.83 µM (active).
On to `C[C@@H]1O[C@@H](O[C@@H]2[C@@H](O)[C@H](OCCc3ccc(O)c(O)c3)O[C@H](CO[C@@H]3O[C@H](CO)[C@@H](O)[C@H](O)[C@H]3O)[C@H]2OC(=O)/C=C/c2ccc(O)c(O)c2)[C@H](O)[C@H](O)[C@H]1O`, for which the Potency result in assay [1], in [2], in assay [3], in assay [6], in [7] and in [8] was “inactive” in each case. For the same compound, the Potency result in assay [9], in [10], in [11], in assay [19], in [12] and in assay [13] was “inactive” in each case. Also, the Potency result in assay [20] and in assay [14] was “inactive” each time. Also, the outcome in assay [4] and in assay [5] was inactive.
With `O=C(O)c1cccc(C(=O)O)c1C(=O)O`, the Potency entry in [1], in assay [2], in assay [3], in assay [6], in assay [7] and in [8] was “inactive” in each case. Besides, the Potency entry in assay [9], in assay [10], in assay [11], in assay [12], in assay [13] and in assay [20] was “inactive” in each case. In addition, the Potency entry in [16], in assay [17] and in assay [18] was “inactive” in each case. Moreover, the outcome in assay [4] and in assay [5] was inactive.
For `CCCCCCOC(=O)CCC`, the Potency result in assay [1], in assay [2], in assay [3], in assay [6], in assay [7] and in [8] was “inactive” throughout. Moreover, the Potency result in assay [9], in [10], in assay [11], in assay [12], in [13] and in [20] was “inactive” in each case. Moreover, the Potency entry in [14], in [17] and in [18] was “inactive” in each case. The outcome in assay [4] and in assay [5] was inactive.
`CSc1nc(NC2CC2)nc(NC(C)(C)C)n1`: the Potency entry in assay [1], in assay [2], in [3], in [6], in [7] and in assay [8] was “inactive” throughout. Further, the Potency result in assay [9], in assay [10], in assay [11], in assay [12], in assay [13] and in assay [20] was “inactive” each time. In addition, the Potency result in assay [15], in [17] and in assay [18] was “inactive” each time. Besides, the outcome in [4] and in [5] was inactive.
As to `COc1c(Br)cc(Br)c(C)c1Br`, the Potency result in assay [1], in assay [2], in assay [3], in assay [6], in assay [7] and in assay [8] was “inactive” throughout. Besides, the Potency entry in assay [9], in [10], in assay [11], in assay [13], in [20] and in assay [14] was “inactive” each time. In addition, the Potency result in assay [15], in [17] and in assay [18] was “inactive” in each case. Besides, the outcome in [4] and in assay [5] was inactive.
